# PubChem BioAssay
# Unmarked numbers belong to inactive results. For some assays here: Entries with a potency or affinity are not part of this list. Activity calls are given as the source filed them. Unless noted, the rule behind the calls is not given here.
# Columns and labels:
# [1] = antimalarial activity against Dd2 strain (AID 2302;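 active = growth inhibition above 50% at the single 2 µM test dose, taken to imply half-maximal potency below 2 µM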;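 note: 0% = DMSO untreated growth and 100% = chloroquine plus artemisinin killed control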); conditions: P. falciparum Dd2 in RBCs, LDH growth readout, 72 h; at 2 µM; active compounds read high
# [2] = HepG2 cytotoxicity, primary screen, cytotoxicity control for P. falciparum antimalarial project, cell-based, ATP luminescence (AID 2303;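 active = inhibition above 50%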;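 note: 0% = DMSO wells and 100% = digitonin-killed cells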); conditions: HepG2 viability, 24-48 h, at 10 µM, active compounds read high
# [3] = molecular target: L-lactate dehydrogenase (Plasmodium falciparum (isolate CDC / Honduras)) (UniProt Q27743); test: PfLDH activity inhibition – cell lysate, 3D7 strain, counter-screen for P. falciparum growth inhibition project (AID 2304);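 note: 0% = vehicle and 100% = reference inhibitor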; conditions: P. falciparum 3D7 crude extract, LDH APAD/NBT absorbance; at 2 µM; active compounds read high
# [4] = inhibition of 3D7 malaria parasite growth – strain 3D7 (AID 2306);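 note: 0% = DMSO wells and 100% = chloroquine plus artemisinin control wells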; conditions: P. falciparum 3D7 erythrocytic growth, LDH absorbance, 72 h; at 2 µM; active compounds read high
# [5] = molecular target: Calcium-dependent protein kinase 1 (Plasmodium falciparum (isolate 3D7)) (UniProt P62344); test: PfCDPK1 kinase inhibitors, biochemical, TCAMS library (AID 1159585; cut-off not given, nearly all actives have IC50 up to about 0.98 µM;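 note: inhibitors leave more ATP so luminescence rises with inhibition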); conditions: recombinant PfCDPK1, Kinase-Glo ATP depletion luminescence
# [6] = molecular target: Plasmodium falciparum protein kinase 6 (PK6, PF3D7_1337100) (UniProt Q8IDW1); test: PfPK6 kinase inhibitors, biochemical, TCAMS library (AID 1159586); conditions: recombinant PfPK6, Kinase-Glo ATP depletion luminescence
# [7] = molecular target: Protein kinase 7 (PK7), Plasmodium falciparum 3D7 (PF3D7_0213400) (UniProt Q7YTF7); test: inhibition of Plasmodium PK7 catalytic activity – biochemical, TCAMS antimalarial set, Kinase-Glo luminescence (AID 1159587); conditions: recombinant PfPK7, Kinase-Glo ATP depletion luminescence
# [8] = molecular target: Calcium-dependent protein kinase 4 (Plasmodium falciparum (isolate 3D7)) (UniProt Q8IBS5); test: PfCDPK4 kinase inhibitors, biochemical, TCAMS library (AID 1159588; cut-off not given, nearly all actives have IC50 up to about 0.91 µM); conditions: recombinant PfCDPK4, Kinase-Glo ATP depletion luminescence
# Chain of Calcium-dependent protein kinase 4 (Plasmodium falciparum (isolate 3D7)) (Q8IBS5 whole entry, looked up): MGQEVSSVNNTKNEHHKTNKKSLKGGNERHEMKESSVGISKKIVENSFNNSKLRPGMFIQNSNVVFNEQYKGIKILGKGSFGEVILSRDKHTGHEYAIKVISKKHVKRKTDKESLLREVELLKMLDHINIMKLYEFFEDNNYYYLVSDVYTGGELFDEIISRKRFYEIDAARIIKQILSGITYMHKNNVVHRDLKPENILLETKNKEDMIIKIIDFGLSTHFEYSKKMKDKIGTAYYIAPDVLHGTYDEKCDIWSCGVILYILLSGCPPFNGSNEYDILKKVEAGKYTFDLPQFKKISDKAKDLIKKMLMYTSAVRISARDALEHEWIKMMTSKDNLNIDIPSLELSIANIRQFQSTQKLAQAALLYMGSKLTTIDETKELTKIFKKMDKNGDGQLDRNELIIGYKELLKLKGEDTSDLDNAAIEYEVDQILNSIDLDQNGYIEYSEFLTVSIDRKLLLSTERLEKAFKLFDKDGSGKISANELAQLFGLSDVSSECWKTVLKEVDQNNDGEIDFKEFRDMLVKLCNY
# Chain of Calcium-dependent protein kinase 1 (Plasmodium falciparum (isolate 3D7)) (P62344 whole entry, looked up): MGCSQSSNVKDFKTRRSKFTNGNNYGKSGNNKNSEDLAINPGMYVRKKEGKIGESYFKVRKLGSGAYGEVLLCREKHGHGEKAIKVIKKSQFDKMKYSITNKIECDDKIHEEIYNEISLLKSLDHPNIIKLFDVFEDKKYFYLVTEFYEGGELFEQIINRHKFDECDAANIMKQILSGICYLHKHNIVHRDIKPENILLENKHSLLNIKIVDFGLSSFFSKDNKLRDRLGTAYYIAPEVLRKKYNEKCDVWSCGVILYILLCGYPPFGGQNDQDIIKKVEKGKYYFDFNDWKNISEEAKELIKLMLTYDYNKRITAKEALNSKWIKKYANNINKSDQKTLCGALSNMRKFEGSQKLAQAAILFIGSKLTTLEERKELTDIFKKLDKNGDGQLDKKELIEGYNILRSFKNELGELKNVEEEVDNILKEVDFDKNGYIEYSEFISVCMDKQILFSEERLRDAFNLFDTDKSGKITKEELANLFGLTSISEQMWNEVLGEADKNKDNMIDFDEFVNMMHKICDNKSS
# Chain of Plasmodium falciparum protein kinase 6 (PK6, PF3D7_1337100) (Q8IDW1 1-305): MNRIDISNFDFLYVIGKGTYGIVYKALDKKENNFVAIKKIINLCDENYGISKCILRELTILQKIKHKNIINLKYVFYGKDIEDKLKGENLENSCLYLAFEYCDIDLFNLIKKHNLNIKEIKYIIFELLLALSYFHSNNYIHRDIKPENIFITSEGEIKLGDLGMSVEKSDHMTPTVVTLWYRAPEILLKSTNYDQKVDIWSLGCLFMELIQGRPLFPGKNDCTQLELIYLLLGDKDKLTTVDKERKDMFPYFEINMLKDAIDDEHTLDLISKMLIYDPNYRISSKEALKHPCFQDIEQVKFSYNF
# Chain of L-lactate dehydrogenase (Plasmodium falciparum (isolate CDC / Honduras)) (Q27743 whole entry, looked up): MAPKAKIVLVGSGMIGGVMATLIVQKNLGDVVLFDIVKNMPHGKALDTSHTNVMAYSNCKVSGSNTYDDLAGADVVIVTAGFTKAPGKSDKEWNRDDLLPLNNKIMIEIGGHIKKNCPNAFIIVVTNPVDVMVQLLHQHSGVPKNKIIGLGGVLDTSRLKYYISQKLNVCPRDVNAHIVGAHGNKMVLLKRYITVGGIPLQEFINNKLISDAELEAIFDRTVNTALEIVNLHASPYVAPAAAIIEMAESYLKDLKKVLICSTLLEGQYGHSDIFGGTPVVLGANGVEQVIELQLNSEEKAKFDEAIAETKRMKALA
# Chain of Protein kinase 7 (PK7), Plasmodium falciparum 3D7 (PF3D7_0213400) (Q7YTF7 1-343): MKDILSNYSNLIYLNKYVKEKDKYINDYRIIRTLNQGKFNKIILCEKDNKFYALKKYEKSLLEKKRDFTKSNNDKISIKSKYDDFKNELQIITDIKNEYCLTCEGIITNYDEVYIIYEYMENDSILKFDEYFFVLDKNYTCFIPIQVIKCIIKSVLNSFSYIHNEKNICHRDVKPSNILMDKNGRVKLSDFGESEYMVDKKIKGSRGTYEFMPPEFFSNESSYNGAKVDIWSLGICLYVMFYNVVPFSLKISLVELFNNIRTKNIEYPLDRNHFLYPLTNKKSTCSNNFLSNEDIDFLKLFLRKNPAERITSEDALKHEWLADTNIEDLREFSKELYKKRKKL
Structure (SMILES),growth inhibition [1],inhibition [2],inhibition [3],growth inhibition [4],outcome [5],outcome [6],outcome [7],outcome [8]
CC(C)CNCc1ccc(-c2ccc(CN(C(=O)NCCc3ccccc3)C3CCN(Cc4ccccc4)CC3)cc2)cc1,62% (active),37%,-3%,98% (active),inactive,inactive,inactive,inactive
Cc1ccc2nc(Nc3ccc(Nc4nc5ccc(C)cc5[nH]4)c(C)c3)[nH]c2c1,94% (active),12%,6%,99% (active),inactive,inactive,inactive,inactive
COc1cc(SC)c(Br)cc1-c1nc2ccncc2[nH]1,9%,5%,-1%,91% (active),inactive,inactive,inactive,inactive
COc1ccc(-c2cnc(N)c(-c3ccc(C(N)=O)cc3)c2)cc1OC,98% (active),11%,4%,96% (active),inactive,inactive,inactive,inactive
O=C(N[C@H]1CCN(Cc2ccc(OCCCN3CCCCC3)cc2)C1)c1ccc(Oc2ccccc2)cc1,11%,56% (active),6%,96% (active),inactive,inactive,inactive,inactive
O=C(NCCN1CCCC1)c1cccc(-c2ccc(-c3nc4ccccc4[nH]3)cc2)c1,36%,20%,0%,100% (active),inactive,inactive,inactive,inactive
CCOc1cc2c(cc1OCC)C(c1ccc(O)c(Cl)c1)NCC2 (stereo not given),98% (active),6%,4%,98% (active),inactive,inactive,inactive,inactive
N#Cc1ccc(C(=O)Nc2cccc(-c3ccc(CN4CCCC4)cc3)c2)cc1,-2%,13%,-2%,99% (active),inactive,inactive,inactive,inactive
CCOc1cc(NC(=O)Nc2ccnc3ccccc23)cc(OC)c1,73% (active),-7%,3%,98% (active),inactive,inactive,inactive,inactive
COc1ccc(-c2cc(C(=O)N[C@@H](Cc3ccccc3)C(=O)NCCN3CCCCC3)ccc2O)cc1,-3%,-3%,1%,96% (active),inactive,inactive,inactive,inactive
CN1CCN(CCCN(Cc2csc(-c3ccc(CNCc4ccccc4)cc3)n2)S(=O)(=O)c2ccc(F)cc2)CC1,80% (active),21%,3%,101% (active),inactive,inactive,inactive,inactive
CC(=O)Nc1ncc(C(=O)Nc2cccc(-c3cccc(-c4nc5ccc(C(F)(F)F)cc5[nH]4)c3)c2)s1,99% (active),76% (active),3%,101% (active),inactive,inactive,inactive,inactive
O=C(COc1ccccc1Cl)N1CCc2cc3nccc(N4CCN5CCC[C@H]5C4)c3cc21,99% (active),4%,-1%,91% (active),inactive,inactive,inactive,inactive
Cc1ccc(CNC(=O)[C@H](Cc2ccccc2)Nc2cc(C)nc(Nc3ccccc3)n2)cc1,91% (active),16%,1%,101% (active),inactive,inactive,inactive,inactive
C=CCc1cc(Br)ccc1OCCCON1C(N)=NC(N)=NC1(C)C,97% (active),61% (active),2%,95% (active),inactive,inactive,inactive,inactive
O=C(/C=C/c1ccccc1Cl)NC1CCC(CN2CCC(c3c[nH]c4ccncc34)CC2)CC1 (stereo not given),100% (active),19%,-2%,100% (active),inactive,inactive,inactive,inactive
C=Cc1ccc(-c2c(C)[nH]c(C)c(Br)c2=O)cc1,96% (active),-2%,-3%,98% (active),inactive,inactive,inactive,inactive
CCCN(CCC)C(=O)c1cc(C(=O)N[C@@H](Cc2ccccc2)[C@H](O)CNCc2cccc(C(F)(F)F)c2)cc(N2CCCCS2(=O)=O)c1,74% (active),-5%,3%,99% (active),inactive,inactive,inactive,inactive
Cc1ncccc1-c1cccc2c(NC(=O)Nc3ccc4nccc(N5CCN(C)CC5)c4c3)cccc12,96% (active),19%,-6%,101% (active),inactive,inactive,inactive,inactive
O=C(/C=C/c1ccc(Cl)c(Cl)c1)NCCCCCN1CCC(NC(=O)NCCc2ccccc2)CC1,7%,23%,2%,100% (active),inactive,inactive,inactive,inactive

Structure (SMILES),growth inhibition [1],inhibition [2],inhibition [3],growth inhibition [4],outcome [5],outcome [6],outcome [7],outcome [8]
COc1ccc(C=NNc2cc(C)nc3ccccc23)c2ccccc12,69% (active),26%,-1%,99% (active),inactive,inactive,inactive,inactive
COc1ccc(CNC2Cc3ccccc3C2)cc1-c1ccc(S(=O)(=O)NCCN2CCCC2)c(F)c1,69% (active),44%,-6%,101% (active),inactive,inactive,inactive,inactive
CCCc1cc(Cc2cnc(N)nc2N)cc(CCC)c1OCCCCCC(=O)OCC,-3%,12%,-1%,95% (active),inactive,inactive,inactive,inactive
COc1cc(Br)ccc1N1CCN(CCCCNC(=O)c2ccc(NC(=O)c3ccc(Cl)cc3)cc2)CC1,33%,55% (active),1%,96% (active),inactive,inactive,inactive,inactive
O=C(Nc1cccc(-c2cccc(-c3nc4ccc(C(F)(F)F)cc4[nH]3)c2)c1)c1ccncc1,61% (active),52% (active),4%,101% (active),inactive,inactive,inactive,inactive
COc1ccc(Nc2nccc(NCCNC(=O)Nc3cc(C)ccc3C)n2)cc1,-3%,10%,2%,85% (active),inactive,inactive,inactive,inactive
O=C(COc1cnc2ccccc2n1)Nc1ccccc1Sc1ccc(Cl)cc1,100% (active),6%,6%,100% (active),inactive,inactive,inactive,inactive
O=C(OCc1ccccc1)N1CCc2c([nH]c3ccccc23)C1CCC(F)(F)F (stereo not given),81% (active),0%,3%,94% (active),inactive,inactive,inactive,inactive
CN1CCN(CCCN(Cc2cccc(-c3ccc(CNC4CCCC4)cc3)c2)C(=O)CCC2CCCC2)CC1,84% (active),16%,-1%,97% (active),inactive,inactive,inactive,inactive
O=C(Nc1ccc(C(=O)Oc2ccc3ccccc3c2)cc1)N[C@@H](Cc1ccc(O)cc1)C(=O)NC1CCN(Cc2ccc(O)cc2)C1 (stereo not given in full),1%,1%,-2%,86% (active),inactive,inactive,inactive,inactive
CN1CCC(N2CCN(c3ccc4c(=O)nc(CCc5cccc(F)c5F)n(CC(=O)N(C)Cc5ccc(-c6ccc(C(F)(F)F)cc6)cc5)c4n3)CC2)CC1,99% (active),15%,2%,100% (active),inactive,inactive,inactive,inactive
COc1cc2nc(N(C)C)nc(Nc3ccc(OCc4ccccc4)cc3)c2cc1OC,101% (active),91% (active),-8%,100% (active),inactive,inactive,inactive,inactive
CCC(C)CNC(=O)CN1CN(c2ccccc2)C2(CCN(C(=O)c3ccc(Br)cc3)CC2)C1=O (stereo not given),88% (active),10%,-2%,88% (active),inactive,inactive,inactive,inactive
CCN(CCCN1CCCCC1)c1cc(C)nc(Nc2cc(C(F)(F)F)ccc2C)n1,41%,35%,-2%,96% (active),inactive,inactive,inactive,inactive
O=C(C=Cc1ccc(F)cc1)N1CCN(S(=O)(=O)c2ccc(Cl)cc2)CC1,93% (active),10%,-2%,91% (active),inactive,inactive,inactive,inactive
Cc1cccc2[nH]c(-c3ccc(-c4ccc(CN5CCCC5CN)cc4)cc3)nc12 (stereo not given),65% (active),28%,1%,99% (active),inactive,inactive,inactive,inactive
CCN(CC)CCN(Cc1ccc(-c2ccc(C(F)(F)F)cc2)cc1)C(=O)Cn1c(CCc2ccc(F)c(F)c2F)nc(=O)c2cccnc21,20%,29%,-3%,89% (active),inactive,inactive,inactive,inactive
CCc1cn2c3c(cc(C(=O)N[C@@H](Cc4cc(F)cc(F)c4)[C@H](O)CNC4CCOCC4)cc13)N(C)S(=O)(=O)CC2,98% (active),1%,-7%,98% (active),inactive,inactive,inactive,inactive
COC(=O)c1c(C#N)c(OC)cc(O)c1CSC[C@@H](CN1CCCCC1)Nc1nc(-c2ccc([N+](=O)[O-])cc2)cs1,77% (active),8%,-3%,101% (active),inactive,inactive,inactive,inactive
Clc1cccc(Nc2ccc3c(N4CCCCC4)ncnc3n2)c1,93% (active),54% (active),0%,97% (active),inactive,inactive,inactive,inactive
